# According to PubChem BioAssay (EPA / NIEHS):
# Several values for one entry are separate records, joined by “and”; a condition that tells them apart may be missing. Equal entries are not always repeated. Some compounds were tested as several samples or in several runs, with calls that do not always agree. Activity calls are given as the source filed them. Rule for the calls: active = hit-call score of the fitted dose curve at least 0.9, where 1 is the maximum; inactive = score below 0.9.
# Read-out: Cellular tumor antigen p53 (Homo sapiens) (UniProt P04637)
# Experiment: LTEA_HepaRG_TP53: Life Technologies and Expression Analysis (LTEA) Assay for Tumor Protein P53 (TP53) using HepaRG (AID 2283537)
# Conditions: mRNA level, 48 h; actives raise or lower the signal
# Experimental: LTEA_HepaRG is a cell based, multiplexed-readout assay that uses HepaRG, a human liver cell line, with measurements taken at 48 hours after chemical dosing on a 96-well plate.LTEA_HepaRG_TP53 is one of 102 assay component(s) measured in the LTEA HepaRG cell culture assay. It is a marker of Oxidative Stress.Data from the assay component LTEA_HepaRG_TP53 was analyzed into 1 endpoint. This assay endpoint, LTEA_HepaRG_TP53, was analyzed with bidirectional fitting relative to DMSO as the negative control and baseline of activity. Using a type of inducible reporter, measures of mRNA induction for gain or loss-of-signal activity can be used to understand regulation of transcription factor activity. To generalize the intended target to other relatable targets, this assay endpoint is annotated to the dna binding intended target family, where the subfamily is tumor suppressor.
# A total of 1060 chemcials from the ToxCast library were tested in eight-point concentration-response experiments. Cell culture and cytotoxicity assays were conducted at Thermo Fisher Scientific's Custom Services facility (Madison, WI). A single lot of human HepaRG cells (Thermo Fisher Scientific, Frederick, MD) was used for the cell culture experiments. 96-well format collagen type I coated plates of human HepaRG cells were prepared using established methods. Briefly, cryopreserved HepaRG cells were thawed, plated at a density of approximately 100,000 cells/well in HepaRG Thaw, Plate, and General Purpose media (HPRG770, Thermo Fisher Scientific), and incubated for 48 hours. 0.5% DMSO was selected as vehicle control to balance the requisite need of DMSO in HepaRG cultures to maintain differentiation (for example, baseline metabolism, proportions of hepatocytes vs. cholangiocytes), while enabling further hepatic receptor pathway activation (for example, PXR and CAR) in response to chemical exposure. 48 hours after plating, the culture medium was replaced with HepaRG Serum-Free Incudtion Media. Cells were exposed to each test chemical in duplicate and maintained in CO2 incubators for another 48 hours. Chemical plates were thawed to room temperature and 200x concentrations of treatment groups were prepared. 8-point conentration-reponse curves were made with the highest exposure at 100 uM, followed by half-log dilutions, all in 0.5% DMSO. Each test plate contained variouse controls, induction positive controls (1mM phenobarbital), cytotoxicity positive controls ([…] aflatoxin B1), vehicle controls (0.5% DMSO), and total lysis controls (0.5% DMSO). Cell morphology images were taken using an Essen IncuCyte FLR automated microscope, with six 96-well plates imaged in about 24 minutes. Images were captured and exported and JPEG files. Spent culture media was transfered to black-well plates for the LDH assay, and remaining media was sorted at -80 C for later use. Cells were treated with RLT buffer and frozen until shipped for gene expression analysis. Total RNA was isolated from the cell suspension in 75 uL of Buffer RLT (Qiagen, Germantown, MD 20874) by Quintiles/Expression Analysis (Durham, NC) using a custom isolation procedure. Total RNA from each plate well was transferred to a preamplification plate. Fluidigm's 96.96 Dynamic ArrayTM (Fluidigm, Amsterdam, the Netherlands) technology was used for gene expression analyses by quantitative reverse transcription polymerase chain reaction (qRT-PCR, performed by Quintiles/Expression Analysis, Durham, NC)89. Standard TaqManTM Assays (Applied Biosystems/ThermoFisher Scientific, Foster City, CA) were used to assess the expression of 93 genes selected based on their selectivity and sensitivity to important hepatic receptors known to be modulated by environmental chemicals; importance in human hepatocyte functionality; and hepatotoxicity. […]
# Chain of Cellular tumor antigen p53 (Homo sapiens) (P04637 whole entry, looked up): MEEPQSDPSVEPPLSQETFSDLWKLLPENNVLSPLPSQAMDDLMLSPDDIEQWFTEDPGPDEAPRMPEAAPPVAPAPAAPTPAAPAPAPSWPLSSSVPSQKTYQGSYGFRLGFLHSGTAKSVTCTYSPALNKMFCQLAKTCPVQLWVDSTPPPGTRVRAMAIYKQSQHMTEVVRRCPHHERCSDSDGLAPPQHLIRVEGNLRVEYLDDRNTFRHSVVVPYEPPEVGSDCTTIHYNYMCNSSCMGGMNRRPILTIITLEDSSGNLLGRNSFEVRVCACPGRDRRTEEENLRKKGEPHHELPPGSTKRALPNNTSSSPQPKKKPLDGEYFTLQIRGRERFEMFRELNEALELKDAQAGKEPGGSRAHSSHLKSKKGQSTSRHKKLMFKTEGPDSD
SMILES,outcome,AC50
CNC(=O)Oc1ccccc1OC(C)C,inactive,
CC[C@H](C)[C@H]1O[C@]2(C=C[C@@H]1C)C[C@@H]1C[C@@H](C/C=C(\C)[C@@H](O[C@H]3C[C@H](OC)[C@@H](O[C@H]4C[C@H](OC)[C@@H](O)[C@H](C)O4)[C@H](C)O3)[C@@H](C)/C=C/C=C3\CO[C@@H]4[C@H](O)C(C)=C[C@@H](C(=O)O1)[C@]34O)O2 (tested in a mixture with another compound),,6.99 µM (active)
O=C(O)C(F)(F)C(F)(F)C(F)(F)C(F)(F)C(F)(F)C(F)(F)C(F)(F)F,inactive,12.3 µM (active)
CNC(=O)Oc1cccc(N=CN(C)C)c1,inactive,
CC(C)(C)C(O)C(Oc1ccc(Cl)cc1)n1cncn1 (stereo not given),inactive,0.354 µM (active)
COP(=S)(OC)Oc1ccc([N+](=O)[O-])cc1,inactive,
CC1(c2ccc(Oc3ccccc3)cc2)OC(=O)N(Nc2ccccc2)C1=O (stereo not given),,12.9 µM (active)
O=S1OCC2C(CO1)C1(Cl)C(Cl)=C(Cl)C2(Cl)C1(Cl)Cl (stereo not given),,70.2 µM (active)
CN1CSC(=S)N(C)C1,inactive,
CC1(C)C(C=C(Cl)Cl)C1C(=O)OC(C#N)c1ccc(F)c(Oc2ccccc2)c1 (stereo not given),inactive,
C[C@H]1[C@H](c2ccc(Cl)cc2)SC(=O)N1C(=O)NC1CCCCC1,,82.3 µM (active)
COc1nn(CSP(=S)(OC)OC)c(=O)s1,inactive,
CC(C)N(C(=O)COc1nnc(C(F)(F)F)s1)c1ccc(F)cc1,inactive,
N#Cc1c(Cl)c(Cl)c(Cl)c(C#N)c1Cl,inactive,
O=C(O)COc1ccc(Cl)cc1Cl,inactive,
Oc1cc(Cl)ccc1Oc1ccc(Cl)cc1Cl,inactive,
COP(=S)(OC)Oc1ccc(SC)c(C)c1,inactive,

SMILES,outcome,AC50
O=C1c2ccccc2C(=O)N1SC(Cl)(Cl)Cl,inactive,
O=C(O)CCCOc1ccc(Cl)cc1Cl,inactive,
CCN(CC)C(=O)SCc1ccc(Cl)cc1,inactive,
CCc1ccc(C(=O)NN(C(=O)c2cc(C)cc(C)c2)C(C)(C)C)cc1,inactive,
O=C(Nc1ccccc1)Nc1cnns1,inactive,
CCC(C)(NC(=O)c1cc(Cl)c(C)c(Cl)c1)C(=O)CCl (stereo not given),inactive,
O=[N+]([O-])c1c(Cl)c(Cl)c(Cl)c(Cl)c1Cl,inactive,
CC(C)(C)C(O)/C(=C\c1ccc(Cl)cc1Cl)n1cncn1 (stereo not given),inactive,
OCCOc1ccccc1,inactive,
Oc1ccc(Cl)cc1Cc1ccccc1,inactive,
CC(C)OC(=O)Nc1cccc(Cl)c1,inactive,
CCCN(CCOc1c(Cl)cc(Cl)cc1Cl)C(=O)n1ccnc1,,17.6 µM (active)
CCC(C)(C)C(=O)OC1=C(c2ccc(Cl)cc2Cl)C(=O)OC12CCCCC2,inactive,
CCOCN(C(=O)CCl)c1c(C)cccc1CC,inactive,
O=S(=O)(O)C(F)(F)C(F)(F)C(F)(F)C(F)(F)C(F)(F)C(F)(F)C(F)(F)C(F)(F)F,,50 µM (active) and 48 µM (active)
ClC1C(Cl)C(Cl)C(Cl)C(Cl)C1Cl (stereo not given),inactive,
